APOBEC3A inh: blocks human APOBEC3A ssDNA deamination; P31941; inhibition, % at 20 µM; AID 493011; actives 0.41% (n = 330,000); recombinant A3A, FAM/TAMRA ssDNA deamination fluorescence;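 active means at least 40% inhibition at 20 µM here, with at most 30% in a related deaminase screen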;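 further: plate controls were A3A with DMSO for no effect and wells lacking A3A enzyme for full effect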
Target sequence (P31941 whole entry, looked up): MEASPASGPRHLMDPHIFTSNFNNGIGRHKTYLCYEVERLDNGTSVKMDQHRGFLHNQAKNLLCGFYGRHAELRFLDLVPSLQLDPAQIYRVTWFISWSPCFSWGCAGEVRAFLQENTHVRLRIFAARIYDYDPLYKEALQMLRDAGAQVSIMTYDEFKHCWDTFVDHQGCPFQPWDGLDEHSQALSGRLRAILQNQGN
A3G deaminase: blocks human APOBEC3G single-stranded DNA deamination. Q9HC16. recombinant A3G, ssDNA deamination FAM/TAMRA fluorescence. inhibition, % at 20 µM. actives 0.28% (n = 330,000). AID 493012;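 active means inhibition of at least 40% at 20 µM, with no more than 30% in the related APOBEC3A deaminase screen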;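 further: plate controls were DMSO wells with A3G for no effect and wells lacking A3G enzyme for full effect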
Target sequence (Q9HC16 whole entry, looked up): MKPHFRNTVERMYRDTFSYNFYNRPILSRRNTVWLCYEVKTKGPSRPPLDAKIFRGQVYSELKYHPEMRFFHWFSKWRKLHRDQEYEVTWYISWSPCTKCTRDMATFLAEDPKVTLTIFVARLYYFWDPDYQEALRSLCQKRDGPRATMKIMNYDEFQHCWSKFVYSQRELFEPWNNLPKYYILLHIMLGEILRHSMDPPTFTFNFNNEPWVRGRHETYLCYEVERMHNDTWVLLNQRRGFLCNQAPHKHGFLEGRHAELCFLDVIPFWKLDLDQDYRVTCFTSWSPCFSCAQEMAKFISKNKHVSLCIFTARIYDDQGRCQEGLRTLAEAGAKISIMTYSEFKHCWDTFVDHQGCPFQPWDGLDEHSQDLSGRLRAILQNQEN
PfGluPho inh: PfG6PD (Plasmodium falciparum) enzyme inhibition | PfGluPho enzyme, NADPH resazurin-diaphorase fluorescence | actives 0.78% (n = 350,000) | AID 504690 | inhibition, % at 20 µM;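 active means inhibition reaching at least a set limit at 20 µM in the primary screen, cut at about 59% in these data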;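 further: 0% = DMSO wells with substrate and 100% = DMSO wells lacking glucose-6-phosphate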
Yeast superoxide: lowers age-related superoxide in aged yeast cells. S. cerevisiae aged cells, superoxide DHE fluorescence; hits give low values. superoxide response (% of plate mean), % at 10 µM. actives 0.18% (n = 330,000). AID 2690;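 active means superoxide response under a set limit, about three screen SD below normal, cut at about 65% in these data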;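 further: yeast aged for seven days with compound at 30 °C before DHE staining; 100% = average MFI of all compound-treated wells on the plate with controls excluded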
PfM18AAP inh: PfM18AAP enzyme inhibition. recombinant PfM18AAP, H-Glu-NHMec fluorogenic cleavage. inhibition, % at 7.35 µM. actives 1.2% (n = 290,000). AID 1822;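 active means inhibition above the campaign mean inhibition over all tested compounds plus 3 SD, cut at about 28% in these data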;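 further: 0% = plate median of test compound wells and 100% = 2 mM ZnCl2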
A3A conf: confirmation of human APOBEC3A DNA deaminase inhibitors | shares compounds with APOBEC3A inh | recombinant A3A, ssDNA deaminase UDG fluorescence assay | inhibition, % at 20 µM | actives 63% (n = 1,400);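 active means inhibition reaching a set limit, 80% of the first screen's cutoff, at 20 µM in any replicate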;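 further: plate controls were DMSO wells with A3A for no effect and wells lacking A3A enzyme for full effect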
UDG ctr A3A: counter-screen for APOBEC3A inhibitors: UDG; shares compounds with APOBEC3A inh; UDG counterscreen, FAM/TAMRA uracil oligo fluorescence; inhibition, % at 20 µM; 1,000 tested, under 10 active; AID 504714; call rule not given here
* = called active by the depositor; x = no result given. This is a sample that favours compounds with a hit; in the whole collection about 2.4% have one here.

SMILES	APOBEC3A inh	A3G deaminase	PfGluPho inh	Yeast superoxide	PfM18AAP inh	A3A conf	UDG ctr A3A
COc1ccccc1OCC(=O)N/N=C(\C)c1ccc2ccccc2c1	x	x	24.4	x	x	x	x
CCn1c(C)nc2cc(S(=O)(=O)Nc3ccc(C)cc3)ccc21	66.2*	17.0	-13.8	99.2	4.5	55.3*	1.9
COc1ccc(OC)c(S(=O)(=O)Nc2cc3c(cc2N2CCCC2)n(C)c(=O)c(=O)n3C)c1	-3.4	-3.3	32.7	93.2	9.6	x	x
COc1ccc(/C=C/c2ccc3ccccc3[n+]2C)cc1OC	65.6*	22.7	8.5	90.9	8.6	80.9*	2.2
N#CC1=C(N)SC(N)=C(C#N)C1CCc1ccccc1	-0.6	-3.7	-29.2	100.2	9.3	x	x
CCC(=O)Nc1cc(C(=O)O)ccc1S(=O)(=O)c1ccc(C)cc1	46.6*	9.7	-11.8	91.1	4.6	51.9*	0.3
COC(=O)C1=C(C)N(Cc2ccccc2)C(=NCC(C)C)N[C@H]1c1ccccc1	63.7*	14.1	13.0	106.7	1.6	58.3*	-1.8
COc1ccc(CCNC(=O)Cc2c(Cl)cccc2Cl)cc1	43.7*	3.1	0.1	95.9	2.4	6.9	x
CC[n+]1c(/C=C/N(C)c2ccccc2)n(-c2ccccc2)c2ccc(-c3nc4ccccc4s3)cc21	60.7*	5.5	75.3*	107.2	0.6	47.9*	x
Cn1cccc/c1=N\c1cccc[n+]1C	48.6*	24.3	0.6	101.3	-3.4	64.7*	-1.3
CC1(C)Oc2ccc3ccc(=O)oc3c2-c2cnoc21	50.6*	21.9	-6.8	99.1	1.7	72.4*	-2.4
O=C(Cc1cccs1)Nc1nnc(-c2ccccc2)s1	-0.4	-4.5	10.9	87.5	2.7	x	x
CCOC(=O)Cc1csc(NC(=O)CN2CCCCC2)n1	-0.8	-5.5	-4.0	99.3	-2.4	x	x
CC[n+]1oc(-c2ccccc2)cc1C	1.2	-7.5	13.1	105.5	-6.3	x	x
COC(=O)C1=C(C)N(Cc2ccccc2)C(=O)N[C@H]1c1ccccc1	-6.6	-11.7	-22.2	101.1	-4.8	x	x
Cc1nc2nc(C)n(-c3ccccc3)c2s1	48.2	30.0	10.6	106.4	-11.9	46.9*	-2.5
CC(C)(C)c1ccc(C(=O)Nn2cnnc2)cc1	-2.4	16.6	1.1	99.7	13.0	x	x
Cc1ccccc1-c1noc(CCC(=O)NCC2CCCO2)n1 (stereo unspecified)	44.2*	10.7	-1.9	105.0	4.6	2.9	x
COc1ccc(N2CCN(C(=O)c3cccc(NC(=O)c4ccco4)c3)CC2)cc1	-2.0	-11.7	13.0	87.6	7.2	x	x
Cn1c(=O)n(C)c2cc(C(=O)O)ccc21	60.4*	-2.9	9.7	97.5	-12.3	-61.3	1.9
CCn1nc(NC(=O)COC)c2cc3cc(C)ccc3nc21	45.1*	15.6	1.9	95.3	-6.2	59.0*	-0.3
Cc1ccc(/C=C/C(=O)N2CCN(S(=O)(=O)c3c(C)c(C)cc(C)c3C)CC2)o1	-1.6	-7.0	44.0	84.3	-67.7	x	x
CCN(C(=O)COC(=O)C1CCN(S(=O)(=O)c2c(Cl)cccc2Cl)CC1)C1CCCCC1	6.6	-4.4	-2.8	107.1	-1.4	x	x
CS(=O)(=O)c1ccc(C(=O)N2CC(=O)Nc3ccccc32)cc1	54.3*	4.7	-18.1	104.4	4.5	21.4	x
CC(=O)/C(C[N+]1(C)CCCCC1)=N\O	41.0*	21.4	-4.7	98.2	3.9	82.1*	5.1
SMILES	APOBEC3A inh	A3G deaminase	PfGluPho inh	Yeast superoxide	PfM18AAP inh	A3A conf	UDG ctr A3A
Cc1ccc(CN2C(=O)N/C(=C\c3ccc(-c4ccc(C(=O)O)cc4C)o3)C2=O)cc1	52.9*	20.6	-0.2	101.7	-6.7	31.7*	-1.1
C[C@@H]1CN([C@H](C)CO)S(=O)(=O)c2ccc(Br)cc2O[C@H]1CN(C)C(=O)Cc1ccccn1	x	x	3.9	x	x	x	x
CC1Oc2ccccc2N(CC(=O)N2CCCCCC2)C1=O (stereo unspecified)	-1.4	-12.7	-18.4	104.8	-4.7	x	x
Cc1ccc(Nc2nc(=O)c3cccnc3s2)cc1	-1.6	1.3	31.3	134.3	6.5	x	x
Cc1cc([N+](=O)[O-])nn1Cc1ccc(C(=O)N/N=C/c2ccc(F)cc2)cc1	0.6	-0.2	0.1	94.5	-12.6	x	x
C/C(CC(=O)Nc1cc(C)ccn1)=N\NC(=O)c1cccc(C)c1O	-2.1	-8.5	-13.5	94.4	7.9	x	x
CN(C)S(=O)(=O)c1ccc(C(=O)NCC[N+]2(C)CCCCCC2)o1	93.3*	25.2	7.7	108.1	-0.1	72.8*	-1.2
CCCCn1c(N)c(N(CCC(C)C)C(=O)C2CC(=O)N(c3cccc(SC)c3)C2)c(=O)[nH]c1=O (stereo unspecified)	45.2*	9.3	1.1	102.9	x	0.1	x
O=C(Nc1ccccc1C(=O)Nc1nnc(C(F)(F)F)s1)c1ccccc1Cl	-0.3	-5.3	14.1	98.5	-1.5	x	x
CCOC(=O)c1oc2c(C)c(O)ccc2c(=O)c1-c1nncn1-c1ccccc1	-1.5	2.8	5.5	86.0	-6.3	x	x
N=C(N)Cc1ccccc1Sc1ccccc1	42.0*	1.4	-22.4	101.0	1.4	1.5	x
CCOc1ccc(C(c2c(C)[nH][nH]c2=O)c2c(C)[nH][nH]c2=O)cc1OC	-2.1	0.5	2.5	93.7	27.0	x	x
CCOc1ccc(Cl)cc1C1=CC(=O)C[C@H](c2ccc(OC)cc2)C1	-2.2	0.9	14.2	89.0	x	x	x
CCN(C1CCCCC1)S(=O)(=O)CCNC(=O)c1ccccc1	-3.4	-11.3	5.9	87.1	x	x	x
CN(CCC1CCOCC1)C(=O)c1cc(COc2c(F)cccc2F)on1	-3.8	-6.2	-0.8	91.3	0.6	x	x
O=C(O)c1ccc(CSc2n[nH]c(-c3ccco3)n2)cc1	84.9*	25.9	-13.7	111.3	13.1	59.1*	0.6
O=[N+]([O-])c1ccc2c(c1)C(O)n1ncnc1S2 (stereo unspecified)	-4.2	-9.8	11.6	100.5	5.6	x	x
CCOC(=O)COc1ccc(Br)cc1/C=C1\SC(N)=NC1=O	52.8*	6.2	10.8	107.8	14.9	50.4*	-4.8
O=C1c2ccccc2C(=O)N1CCC#Cc1ccc2cc(CCO)oc(=O)c2c1	-1.6	-4.1	3.9	100.3	x	x	x

Screening results: PubChem BioAssay, several laboratories
